Assay results reported in PubChem BioAssay (EPA / NIEHS).
The source made the active and inactive calls. Rule for the calls: active = hit-call score of the fitted dose curve at least 0.9, where 1 is the maximum; inactive = score below 0.9.

Tests used:
[1] = read-out: Cyclin Dependent Kinase Inhibitor 1A (CDKN1A), CDKN1A (gene 1026); test: LTEA_HepaRG_CDKN1A: Life Technologies and Expression Analysis (LTEA) Assay for Cyclin Dependent Kinase Inhibitor 1A (CDKN1A) using HepaRG (AID 2283450); details: mRNA level, 48 h; actives raise or lower the signal
Method in brief: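 Expression quantified by Fluidigm qRT-PCR with ACTB, GAPDH and POLR2A normalization, fitted bidirectionally against 0.5% DMSO. Cells: HepaRG, plated 48 h then treated 48 h in serum-free induction medium, top concentration 100 uM with half-log dilutions.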

[2] = read-out: Cyclin D1 (CCND1), CCND1 (gene 595); test: LTEA_HepaRG_CCND1: Life Technologies and Expression Analysis (LTEA) Assay for Cyclin D1 (CCND1) using HepaRG (AID 2283451); details: mRNA level, 48 h; actives raise or lower the signal;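 for AC50: differentiated human HepaRG liver cells in serum-free induction medium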
Method in brief: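 Expression of CCND1 was quantified by qRT-PCR on Fluidigm arrays using ACTB, GAPDH and POLR2A as reference genes. HepaRG cultures, plated 48 h beforehand, were dosed for 48 h at up to 100 uM (half-log, 8 points) in 0.5% DMSO.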

[3] = read-out: catalase (CAT), CAT (gene 847); test: LTEA_HepaRG_CAT: Life Technologies and Expression Analysis (LTEA) Assay for catalase (CAT) using HepaRG (AID 2283452); details: mRNA level, 48 h; actives raise or lower the signal
Method in brief: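 HepaRG cells in serum-free induction medium, 0.5% DMSO vehicle, exposed 48 h in duplicate over 8 half-log concentrations from 100 uM. CAT mRNA measured by qRT-PCR, normalized to ACTB, GAPDH, POLR2A; bidirectional fit versus DMSO.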

[4] = read-out: CFLAR gene, CFLAR (gene 8837); test: LTEA_HepaRG_CFLAR: Life Technologies and Expression Analysis (LTEA) Assay for CFLAR gene using HepaRG (AID 2283455); details: mRNA level, 48 h; actives raise or lower the signal
Method in brief: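 qRT-PCR read-out (Fluidigm/TaqMan) of CFLAR mRNA, normalized to three housekeeping genes, in differentiated human HepaRG cells after 48 h chemical exposure; 8-point half-log series from 100 uM in 0.5% DMSO; bidirectional curve fitting versus DMSO.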

[5] = read-out: Forkhead box O1 (FOXO1), FOXO1 (gene 2308); test: LTEA_HepaRG_FOXO1: Life Technologies and Expression Analysis (LTEA) Assay for Forkhead box O1 (FOXO1) using HepaRG (AID 2283456); details: mRNA level, 48 h; actives raise or lower the signal
Method in brief: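 HepaRG, 48 h exposure, 8-pt half-log series from 100 uM in 0.5% DMSO, duplicates; Fluidigm qRT-PCR mRNA, housekeeping-normalised; bidirectional fit vs DMSO baseline.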

[6] = CEETOX_H295R_TESTO: CeeTox H295R High-throughput Steroidogenesis Assay for Testosterone (TESTO) (AID 2283457); details: actives raise or lower the signal
Method in brief: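 Testosterone secreted into the medium over 48 h by H295R cells (maximum passage 10) was quantified by LC-MS/MS after MTBE extraction. Fitted in both directions against DMSO, with concentrations diluted until MTT viability was ≥70%.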

[7] = read-out: growth arrest and DNA damage 45 (GADD45A), GADD45A (gene 1647); test: LTEA_HepaRG_GADD45A: Life Technologies and Expression Analysis (LTEA) Assay for growth arrest and DNA damage 45 (GADD45A) using HepaRG (AID 2283458); details: mRNA level, 48 h; actives raise or lower the signal
Method in brief: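 GADD45A expression was measured by TaqMan qRT-PCR against three housekeeping genes (ACTB, GAPDH, POLR2A) after 48 h treatment of HepaRG cells. Eight-point half-log series up to 100 uM in 0.5% DMSO, run in duplicate.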

[8] = read-out: Forkhead box O3 (FOXO3), FOXO3 (gene 2309); test: LTEA_HepaRG_FOXO3: Life Technologies and Expression Analysis (LTEA) Assay for Forkhead box O3 (FOXO3) using HepaRG (AID 2283459); details: mRNA level, 48 h; actives raise or lower the signal
Method in brief: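 qRT-PCR readout of FOXO3 transcript, normalized to three housekeeping genes (ACTB, GAPDH, POLR2A); gain or loss fitted against 0.5% DMSO vehicle. HepaRG cells, 48 h chemical exposure, 8-point half-log series, top 100 uM.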

[9] = read-out: ABC Transporter (ABCB1), ABCB1 (gene 5243); test: LTEA_HepaRG_ABCB1: Life Technologies and Expression Analysis (LTEA) Assay for ABC Transporter (ABCB1) using HepaRG (AID 2283460); details: mRNA level, 48 h; actives raise or lower the signal
Method in brief: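 HepaRG, 48 h exposure, 8-pt half-log series from 100 uM, 0.5% DMSO vehicle, duplicates. Readout: ABCB1 transcript by Fluidigm TaqMan qRT-PCR, housekeeping-normalized; bidirectional curve fit vs DMSO baseline.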

[10] = read-out: growth arrest and DNA damage 45 (GADD45B), GADD45B (gene 4616); test: LTEA_HepaRG_GADD45B: Life Technologies and Expression Analysis (LTEA) Assay for growth arrest and DNA damage 45 (GADD45B) using HepaRG (AID 2283461); details: mRNA level, 48 h; actives raise or lower the signal
Method in brief: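 Transcript level quantified by Fluidigm TaqMan qRT-PCR with three housekeeping genes for normalization, analyzed for up- or down-regulation against 0.5% DMSO. HepaRG cultures dosed 48 h at eight half-log concentrations up to 100 uM, duplicates.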

[11] = read-out: ABC Transporter (ABCC3), ABCC3 (gene 8714); test: LTEA_HepaRG_ABCC3: Life Technologies and Expression Analysis (LTEA) Assay for ABC Transporter (ABCC3) using HepaRG (AID 2283462); details: mRNA level, 48 h; actives raise or lower the signal
Method in brief: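 Transcript level by TaqMan qRT-PCR, normalised to three housekeeping genes, fitted in both directions relative to vehicle. Chemicals tested in duplicate at eight half-log concentrations up to 100 uM for 48 h on HepaRG cells (0.5% DMSO).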

[12] = read-out: ABC Transporter (ABCB11), ABCB11 (gene 8647); test: LTEA_HepaRG_ABCB11: Life Technologies and Expression Analysis (LTEA) Assay for ABC Transporter (ABCB11) using HepaRG (AID 2283463); details: mRNA level, 48 h; actives raise or lower the signal
Method in brief: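 HepaRG, 48 h exposure, 8-pt half-log CRC top 100 uM, 0.5% DMSO vehicle, duplicates. Readout: TaqMan qRT-PCR of ABCB11 mRNA, housekeeping-normalized (ACTB/GAPDH/POLR2A). Bidirectional fit vs DMSO baseline.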

[13] = read-out: ABC Transporter (ABCC2), ABCC2 (gene 1244); test: LTEA_HepaRG_ABCC2: Life Technologies and Expression Analysis (LTEA) Assay for ABC Transporter (ABCC2) using HepaRG (AID 2283464); details: mRNA level, 48 h; actives raise or lower the signal
Method in brief: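 Endpoint is ABCC2 transcript level from qRT-PCR, normalized to three housekeeping genes and fitted bidirectionally relative to DMSO. Human HepaRG cells received test chemical for 48 h at up to 100 uM (8 points, half-log steps, 0.5% DMSO), duplicate wells.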

[14] = read-out: Broad substrate specificity ATP-binding cassette transporter ABCG2 (Homo sapiens) (UniProt Q9UNQ0); test: LTEA_HepaRG_ABCG2: Life Technologies and Expression Analysis (LTEA) Assay for ABC Transporter (ABCG2) using HepaRG (AID 2283465); details: mRNA level, 48 h; actives raise or lower the signal
Method in brief: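 HepaRG, 48 h exposure, 8-pt half-log series from 100 uM, 0.5% DMSO vehicle, duplicates. Readout: ABCG2 transcript by qRT-PCR (Fluidigm array), housekeeping-normalized; bidirectional curve fit relative to DMSO baseline.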

[15] = read-out: ATP-citrate lyase (ACLY), ACLY (gene 47); test: LTEA_HepaRG_ACLY: Life Technologies and Expression Analysis (LTEA) Assay for ATP-citrate lyase (ACLY) using HepaRG (AID 2283466); details: mRNA level, 48 h; actives raise or lower the signal
Method in brief: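 qRT-PCR readout of ACLY transcript after 48 h chemical treatment of HepaRG cells; expression normalized to three housekeeping genes. Eight-point half-log series, highest 100 uM, 0.5% DMSO vehicle. Gain or loss fitted against DMSO baseline.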

[16] = read-out: Peroxisomal acyl-coenzyme A oxidase 1 (ACOX1) gene, ACOX1 (gene 51); test: LTEA_HepaRG_ACOX1: Life Technologies and Expression Analysis (LTEA) Assay for Peroxisomal acyl-coenzyme A oxidase 1 (ACOX1) gene using HepaRG (AID 2283467); details: mRNA level, 48 h; actives raise or lower the signal
Method in brief: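 HepaRG, 48 h chemical exposure, 8-pt half-log series from 100 uM top, 0.5% DMSO vehicle, duplicates. Readout: ACOX1 mRNA by Fluidigm qRT-PCR, housekeeping-normalized; bidirectional fit vs DMSO baseline.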

[17] = read-out: Alkaline Phosphatase, Placental (ALPP) gene, ALPP (gene 250); test: LTEA_HepaRG_ALPP: Life Technologies and Expression Analysis (LTEA) Assay for Alkaline Phosphatase, Placental (ALPP) gene using HepaRG (AID 2283468); details: mRNA level, 48 h; actives raise or lower the signal;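 note: differentiated human HepaRG liver cells in serum-free induction medium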
Method in brief: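 ALPP transcript level, measured by qRT-PCR and normalized to three housekeeping genes (ACTB, GAPDH, POLR2A), after 48 h dosing of differentiated HepaRG in serum-free induction medium. Top concentration 100 uM with half-log dilutions (8 points, 0.5% DMSO, duplicates); bidirectional fitting relative to DMSO.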

[18] = read-out: Cyclin D2 (CCND2), CCND2 (gene 894); test: LTEA_HepaRG_CCND2: Life Technologies and Expression Analysis (LTEA) Assay for Cyclin D2 (CCND2) using HepaRG (AID 2283449); details: mRNA level, 48 h; actives raise or lower the signal;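 note: CCND2 transcript measured by TaqMan qRT-PCR and normalised to three housekeeping genes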
Method in brief: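 HepaRG, 48 h dosing, 8-pt half-log curve from 100 uM, 0.5% DMSO; duplicate wells. Readout: CCND2 transcript by microfluidic qRT-PCR, housekeeping-normalised; bidirectional fit vs DMSO baseline.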

Broad substrate specificity ATP-binding cassette transporter ABCG2 (Homo sapiens), sequence (Q9UNQ0 whole entry, looked up): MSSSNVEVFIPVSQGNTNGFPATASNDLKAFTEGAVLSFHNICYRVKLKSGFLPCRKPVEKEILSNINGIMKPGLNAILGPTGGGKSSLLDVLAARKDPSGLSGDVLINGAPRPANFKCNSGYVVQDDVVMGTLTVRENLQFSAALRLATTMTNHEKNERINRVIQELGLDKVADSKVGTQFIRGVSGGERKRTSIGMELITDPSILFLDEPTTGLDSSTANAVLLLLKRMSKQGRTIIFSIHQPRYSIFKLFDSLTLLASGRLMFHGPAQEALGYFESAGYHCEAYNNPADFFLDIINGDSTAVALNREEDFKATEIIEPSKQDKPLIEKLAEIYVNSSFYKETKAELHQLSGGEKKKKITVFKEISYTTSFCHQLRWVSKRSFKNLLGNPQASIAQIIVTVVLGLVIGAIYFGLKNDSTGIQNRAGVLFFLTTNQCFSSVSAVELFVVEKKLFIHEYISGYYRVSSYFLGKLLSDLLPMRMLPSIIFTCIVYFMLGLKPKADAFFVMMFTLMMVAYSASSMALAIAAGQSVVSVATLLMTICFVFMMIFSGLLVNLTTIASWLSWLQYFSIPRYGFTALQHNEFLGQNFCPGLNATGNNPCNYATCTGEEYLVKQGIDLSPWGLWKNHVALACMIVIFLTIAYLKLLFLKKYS

CCCC1COC(Cn2cncn2)(c2ccc(Cl)cc2Cl)O1 (centres undefined)
AC50 [1]: 33.2 µM (active) | AC50 [2]: 90.2 µM (active) | AC50 [3]: 37.2 µM (active) | AC50 [4]: 77.7 µM (active) | AC50 [5]: 76.1 µM (active) | outcome [6]: inactive | AC50 [7]: 67.2 µM (active) | outcome [8]: inactive | outcome [9]: inactive | outcome [10]: inactive | AC50 [11]: 12.2 µM (active) | AC50 [12]: 36.9 µM (active) | AC50 [13]: 68.5 µM (active) | AC50 [14]: 22.2 µM (active) | AC50 [15]: 11.9 µM (active) | AC50 [16]: 25.9 µM (active) | AC50 [17]: 25.6 µM (active)

CCOc1cc(Oc2ccc(C(F)(F)F)cc2Cl)ccc1[N+](=O)[O-]
outcome [18]: inactive | outcome [1]: inactive | outcome [2]: inactive | AC50 [3]: 36.2 µM (active) | outcome [4]: inactive | outcome [5]: inactive | outcome [7]: inactive | outcome [8]: inactive | outcome [9]: inactive | outcome [10]: inactive | outcome [11]: inactive | AC50 [12]: 19.1 µM (active) | outcome [13]: inactive | AC50 [14]: 9.39 µM (active) | outcome [15]: inactive | AC50 [16]: 50 µM (active) | AC50 [17]: 40.3 µM (active)
